Source: PubChem BioAssay (Tox21)
Values joined by “and” are separate entries in the source; they are usually repeats but may differ in a detail not shown here. Equal values may be shown once. A number with no mark means an inactive call. Where a call stands in place of a potency, no number is given. Active and inactive are the calls of the source. Calls come from the whole dose curve; as a rule, active = well fitted activation curve with a large enough effect in the repeat runs; inconclusive = weak or mixed curves; inactive = flat fitted curve, though single readings scatter.

Molecular target: KiSS-1 receptor (Homo sapiens) (UniProt Q969F8)
Sequence (Q969F8 whole entry, looked up): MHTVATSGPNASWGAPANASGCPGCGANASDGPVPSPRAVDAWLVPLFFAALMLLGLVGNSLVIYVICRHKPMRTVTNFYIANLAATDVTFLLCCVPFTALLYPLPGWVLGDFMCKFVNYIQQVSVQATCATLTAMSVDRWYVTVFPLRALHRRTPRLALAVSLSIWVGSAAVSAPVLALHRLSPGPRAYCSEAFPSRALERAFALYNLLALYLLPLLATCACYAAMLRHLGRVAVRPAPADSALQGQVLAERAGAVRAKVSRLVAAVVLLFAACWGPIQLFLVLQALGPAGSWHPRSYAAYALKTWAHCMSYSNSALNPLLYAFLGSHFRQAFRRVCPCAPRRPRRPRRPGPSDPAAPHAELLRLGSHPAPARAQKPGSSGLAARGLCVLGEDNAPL
Test: Human kisspeptin (KISS1R) small molecule agonists, calcium flux assay in KISS1R-HEK293 cells (AID 1920064)
Outline: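 Agonist activity is monitored as intracellular calcium rise in engineered HEK293 cells carrying human KISS1R. Cells are dye-loaded for 1 h at 37 C before compound addition, and fluorescence is recorded for 3 min.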
Potency is the fitted concentration of half-maximal effect.

CC(C)Oc1ccc2c(=O)c(-c3ccccc3)coc2c1
Potency: inactive

COC(=O)CCCCC(=O)O
Potency: inactive

CC(C)CCCC(C)CCCC(C)CCCCC(C)CCCC(C)CCCC(C)C (stereo not given)
Potency: inactive

CCCCN(CCCC)CCCCCCN(CCCC)CCCC
Potency: inactive

CCCCCCCCC1CCC(=O)O1 (stereo not given)
Potency: inactive

COc1ccc(N=[N+]([O-])c2ccc(OC)cc2)cc1
Potency: inactive

CCCCCCCCCC/C=C/C#N
Potency: inactive

CCCCc1ccc(Cl)cc1
Potency: inactive

OCCCCCCCl
Potency: inactive

C/C=C/C(=O)CCCC
Potency: inactive

C=CC(=O)NC(C)C
Potency: inactive

C1=CCC2CC=CC2C1 (stereo not given)
Potency: inactive

O=C(OC(=O)c1ccccc1)c1ccccc1
Potency: inactive

O=C1NCCN1CCO
Potency: inactive

ON(Cc1ccccc1)Cc1ccccc1
Potency: inactive

CSc1ccc2c(c1)N(CCC1CCCCN1C)c1ccccc1S2 (stereo not given)
Potency: inactive

C=CCCCCCCCCO
Potency: inactive

COc1ccccc1N=Nc1c(S(=O)(=O)O)cc2cc(S(=O)(=O)O)cc(NC(C)=O)c2c1O
Potency: inactive

O=S(=O)(O)c1ccc(N=Nc2c(O)ccc3cc(S(=O)(=O)O)ccc23)cc1
Potency: inactive

CCCCC(CC)COCCC#N (stereo not given)
Potency: inactive

OC[C@H]1O[C@@H]2O[C@H]3[C@H](O)[C@@H](O)[C@@H](O[C@H]4[C@H](O)[C@@H](O)[C@@H](O[C@H]5[C@H](O)[C@@H](O)[C@@H](O[C@H]6[C@H](O)[C@@H](O)[C@@H](O[C@H]7[C@H](O)[C@@H](O)[C@@H](O[C@H]8[C@H](O)[C@@H](O)[C@@H](O[C@H]1[C@H](O)[C@H]2O)O[C@@H]8CO)O[C@@H]7CO)O[C@@H]6CO)O[C@@H]5CO)O[C@@H]4CO)O[C@@H]3CO
Potency: inactive

O=C1OC2(c3cc(Br)c(O)c(Br)c3Oc3c2cc(Br)c(O)c3Br)c2c(Cl)c(Cl)c(Cl)c(Cl)c21
Potency: 55 µM (active) and 33.4 µM (active)

CCOC(=O)n1ccn(C)c1=S
Potency: inactive

CC(=O)OCc1ccccc1
Potency: inactive

CO[Si](CCCNCCN)(OC)OC
Potency: inactive

CC(=O)OCc1ccco1
Potency: inactive

CCOC(=O)C(C)Oc1ccc(Oc2cnc3cc(Cl)ccc3n2)cc1 (stereo not given)
Potency: inactive

CCc1ccccc1O
Potency: inactive

NS(=O)(=O)c1ccc(NC(=O)CCC(=O)O)cc1
Potency: inactive

CCCCCCCCCCCCOCC1CO1 (stereo not given)
Potency: inactive

Cc1ccc2oc(=O)ccc2c1
Potency: inactive

Nc1nc(N)nc(-c2ccccc2)n1
Potency: inactive

O=C1CCCCC1
Potency: inactive

OCC(CO)(CO)CO
Potency: inactive

O=C(/C=C/c1ccccc1)OCc1ccccc1
Potency: inactive

CCCCOCCOCCOC(=O)CCCCC(=O)OCCOCCOCCCC
Potency: inactive

N[C@@H](CSSC[C@H](N)C(=O)O)C(=O)O
activation: -0.737% [at 0.29 µM]

CC(=O)CC(=O)Nc1ccccc1C
Potency: inactive

C=C(C)C(=O)NCCCN(C)C
Potency: inactive

CCCCCC1CCCC(=O)O1 (stereo not given)
Potency: inactive

Cc1cccc(N(C)C)c1
Potency: inactive

COC(=O)c1ccccc1C(=O)O
Potency: inactive

OCCN1CCNCC1
Potency: inactive

CNCCS(=O)(=O)O
Potency: inactive

CCCCCCCCCCCC(=O)OCC(C)OC(=O)CCCCC(=O)O (stereo not given)
Potency: inactive
